Sampled rows, rich in hits. Any-hit rate of the full collection: about 1.7%.
LYP act: increases human PTPN22 phosphatase activity. Q9Y2R2. recombinant LYP, DiFMUP fluorescence; 0 = plate median, 100 = signal doubled. activation, % at 2 µM. 96,000 tested, 0.11% active. AID 697;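 active = activation at 2 µM above a set limit, the mean plus 5 SD, cut at about 37% in these data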
Target sequence (Q9Y2R2 whole entry, looked up): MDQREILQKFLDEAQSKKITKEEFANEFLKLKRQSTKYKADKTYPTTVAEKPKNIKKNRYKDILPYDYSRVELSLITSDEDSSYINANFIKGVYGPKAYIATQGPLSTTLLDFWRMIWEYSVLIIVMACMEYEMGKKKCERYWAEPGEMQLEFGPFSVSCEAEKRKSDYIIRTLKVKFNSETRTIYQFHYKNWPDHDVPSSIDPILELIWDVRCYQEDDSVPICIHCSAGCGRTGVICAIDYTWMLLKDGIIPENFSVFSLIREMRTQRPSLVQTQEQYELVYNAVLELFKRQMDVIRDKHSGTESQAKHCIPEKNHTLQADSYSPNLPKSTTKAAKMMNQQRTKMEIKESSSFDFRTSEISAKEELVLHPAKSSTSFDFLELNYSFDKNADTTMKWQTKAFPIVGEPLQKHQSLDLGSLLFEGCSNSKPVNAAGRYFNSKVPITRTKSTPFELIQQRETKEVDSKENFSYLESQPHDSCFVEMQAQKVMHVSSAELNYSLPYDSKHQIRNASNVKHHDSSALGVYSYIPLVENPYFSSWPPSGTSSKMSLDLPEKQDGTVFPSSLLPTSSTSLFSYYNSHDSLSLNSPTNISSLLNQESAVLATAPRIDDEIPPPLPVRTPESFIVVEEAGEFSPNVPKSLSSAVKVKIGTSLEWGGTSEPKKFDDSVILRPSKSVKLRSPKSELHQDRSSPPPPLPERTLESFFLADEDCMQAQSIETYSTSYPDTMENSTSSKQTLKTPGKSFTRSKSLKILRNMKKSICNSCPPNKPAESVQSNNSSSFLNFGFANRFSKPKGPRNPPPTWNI
LYP inh 2: inhibitors of human LYP (PTPN22) phosphatase. 96,000 tested, 0.21% active. recombinant LYP catalytic domain, DiFMUP fluorescence. inhibition, % at 2 µM. AID 640. Q9Y2R2;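 active = inhibition at 2 µM at or above a set limit, the screen mean plus 3 SD, cut at about 24% in these data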;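 also: 0% = DMSO with enzyme and 100% = enzyme fully blocked by orthovanadate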
Measles CPE: protection of cells from measles virus; AID 841; Measles virus-infected cells, CPE protection, absorbance; protection (pct of control), % at 4 µM; 140,000 tested, 1.5% active; in the data active = protection mostly above about 24%, no sharp cut-off; inactive = mostly below about 26%
Active calls of the source: *; . = no result shown.

SMILES	LYP act	LYP inh 2	Measles CPE
CCOCCCNS(=O)(=O)c1ccc(-n2cnnn2)c(OC)c1	3.1	-2.1	3.1
CCN(CC)CCOC(=O)C1(c2ccccc2)CCOCC1	-0.1	-1.6	5.7
O=c1oc(-c2ccco2)nc2ccccc12	-2.4	3.0	8.2
Cc1cccc(C)c1NC(=S)Nc1c(C)n(C)n(-c2ccccc2)c1=O	.	.	15.4
O=C(Cc1ccc([N+](=O)[O-])cc1)Nc1cccc(C(F)(F)F)c1	.	.	72.7*
Cc1nn(C2CCS(=O)(=O)C2)c(Cl)c1/C=C/C(=O)OCC(=O)c1cc(C)n(-c2ccc(F)cc2)c1C (stereo not given)	.	.	45.7*
O=C(CSc1nnc(Cc2ccccc2)o1)Nc1ccc2c(c1)OCO2	3.4	-7.0	20.0*
CCOCCCNC(=S)NNC(=O)CCn1nc(C)c(Br)c1C	-4.6	7.2	39.4*
COC(=O)c1cnn(-c2cc(Oc3cccc(C)c3)ncn2)c1N	-5.6	4.3	16.1
Cc1ccc(C)c(NS(=O)(=O)c2ccc(OCC(=O)NCc3ccco3)cc2)c1	-3.4	-0.8	12.9
CCCN(CCC)C(=O)CC(c1ccccc1)c1cc(C)ccc1O (stereo not given)	2.4	-1.5	9.3
CSc1nnc2c3ccccc3n(Cc3ccccc3)c2n1	-8.0	9.5	6.4
COc1cc(OC)c(OC)cc1C=NCC1(c2ccccc2)CCCC1	-9.9	11.8	1.7
COc1cc(/C=C/C(=O)Nc2cc(C(F)(F)F)ccc2Cl)cc(OC)c1OC	11.6	-7.3	2.9
CCOc1cc(Br)c(Br)c(C=Nc2ccc(NC(C)=O)cc2)c1O	.	.	5.8
COc1ccc(N2CCN(c3nc(Nc4ccc(F)cc4)nc(OC)n3)CC2)cc1	1.8	0.4	4.5
CC(C)=CC(=O)OCC(=O)Nc1ccccc1Cl	.	.	81.5*
O=C(NC(Cc1c[nH]c2ccccc12)C(=O)Nc1ccc(F)c([N+](=O)[O-])c1)c1cccs1 (stereo not given)	.	.	35.5
COc1ccc(C2=NOC(C(=O)NCc3ccccc3)C2)cc1 (stereo not given)	-4.8	4.1	3.2
CCCOc1ccc(C2C(=O)N(C3CCCCC3)CC(=O)N2C2CC2)cc1OC (stereo not given)	0.4	-1.8	2.5
CCn1ncc(Br)c1C(=O)Nc1ccc(C(=O)OC(C)C)cc1	2.0	0.6	38.3*
CCN(CC)c1ccc(/C=N/OC(C)C(=O)Nc2ccc(C)cc2)cc1 (stereo not given)	.	.	7.7
CCOc1ccc2nc3c(cc2c1)CN(CCOC)C(=NC)S3	1.5	1.2	29.3*
Cc1cccc(NC(=O)CN2C(=O)N/C(=C/c3ccc(C)o3)C2=O)c1	.	.	6.7
Cc1ccc(-c2nc(N)sc2CC(=O)OCC(=O)N2C(C)CCCC2C)cc1 (stereo not given)	.	.	6.3
SMILES	LYP act	LYP inh 2	Measles CPE
CCOC(=O)c1c(C)[nH]c(C)c1C(=O)COC(=O)C1CCCN1S(=O)(=O)c1ccccc1F (stereo not given)	4.7	-5.9	9.7
CC/C(=N\NC(=O)c1c(-c2ccccc2)noc1C)c1ccc(C)o1	.	.	7.1
Cc1cccc(NC(=S)NCc2ccc(F)cc2)c1	.	.	4.2
Cc1ccccc1S(=O)(=O)NCc1cccnc1	.	.	11.3
CC(=O)Nc1ccc([N+](=O)[O-])cn1	6.6	-3.5	4.6
CCOCC(=O)Nc1nc2ccc(S(C)(=O)=O)cc2s1	1.9	-7.3	10.5
CC(C)(C)C(=O)[C@@H]1[C@@H]2C(=O)N(Cc3ccccc3)C(=O)[C@@H]2[C@H]2c3ccccc3C=CN12	-7.3	8.4	1.4
O=C1/C(=C\c2ccco2)SC(=S)N1c1ccccc1	.	.	15.3
Cc1cccc(C(C)Nc2ccc([N+](=O)[O-])cn2)c1 (stereo not given)	-11.4	14.0	42.5*
O=C(COc1ccc(Br)cc1Cl)NC1CCCCC1	.	.	1.0
COc1cc(NC(=O)Cc2ccccc2)cc(OC)c1	2.1	-5.2	58.5*
Cc1ccc(NC(=O)C2C(C(=O)O)C3C=CC2C32CC2)cc1 (stereo not given)	-3.8	1.1	12.7
NCc1cccc(-n2cccn2)c1	-6.4	7.3	22.5
Cc1cc(S(=O)(=O)NCC(c2ccccc2)c2ccccc2)ccc1-n1cnnn1	10.6	-9.0	23.2*
COc1ccc(S(=O)(=O)NCC(c2cccnc2)N2CCN(c3ccccc3OC)CC2)cc1C (stereo not given)	0.8	-0.3	4.9
C=CCc1c(OC)ccc2ccc(=O)oc12	11.6	-10.9	35.9*
Cc1cc(C)n(C(=O)CN2C(=O)c3ccccc3C2=O)n1	3.5	-2.3	6.7
O=C1[C@@H]2[C@H](C(=O)N1Cc1cccnc1)[C@H]1C=C[C@@H]2C1	6.2	-2.6	5.2
CCCOC(=O)CSc1nnc(-c2cc(OC)c(OC)c(OC)c2)o1	6.6	-9.4	6.4
Cc1ccc(OCC(=O)N2CCCc3ccccc32)cc1	-3.4	1.6	14.7
Cc1ccc(C(=O)c2c[nH]c(C(=O)NCc3cccnc3)c2)cc1	-1.9	-0.5	27.8*
c1ccc2c(-n3cccn3)cccc2c1	-2.6	5.8	38.8*
CCOc1ccc(C(=O)Nc2nc(C)cc(C)n2)cc1[N+](=O)[O-]	.	.	15.1
CCOC(=O)Cc1csc(N)n1	-5.5	4.6	3.8
CC(C)C(=O)NC(C)C(c1cccs1)N1CCN(C)CC1 (stereo not given)	-1.9	2.4	18.9
SMILES	LYP act	LYP inh 2	Measles CPE
CCOC(=O)c1cccc(NC(=O)CSc2nc(N)cc(N)n2)c1	1.9	-1.3	31.3*
CC(C)OCCCNS(=O)(=O)c1ccc2ccccc2c1	-15.3	14.5	30.1*
Cc1ccc(C(=O)Oc2ccc(-c3nccc(-c4ccccn4)n3)cc2)cc1	3.4	-6.0	5.2
Cc1ccc(NC(=O)COC(=O)C2=COCCO2)cc1	-7.9	7.4	3.8
CC(OC(=O)c1snc(C(=O)NC2CCCCC2)c1N)C(=O)NC1CCCCC1 (stereo not given)	-2.7	1.8	18.6
COc1cc(C(=O)Nc2ccc(S(=O)(=O)N(C)c3ccccc3)cc2)cc(OC)c1OC	.	.	9.6
CC(C)Oc1ccc2ccccc2c1C=O	9.7	-6.6	23.8*
O=[N+]([O-])c1cc(/C=N\Nc2nccs2)ccc1O	-38.3	39.7*	4.0
CCOC(=O)C1CCN(C(c2cccnc2)c2c(NC(=O)c3ccco3)sc(C)c2C)CC1 (stereo not given)	-6.1	3.5	67.2*
CCS(=O)(=O)c1ccc2oc(SCC(=O)NC34CC5CC(CC(C5)C3)C4)nc2c1	-0.4	2.1	23.8
COc1ccc(NC(=O)CSc2nc3ccccc3n2-c2ccccc2)c([N+](=O)[O-])c1	.	.	21.6
COCCN1CC(O)=C(c2nc3ccccc3c(=O)[nH]2)C1=N	-5.4	2.6	11.0
COc1ccccc1N1CCN(C(CNS(=O)(=O)c2ccccc2)c2cccnc2)CC1 (stereo not given)	7.4	-5.7	33.1*
Cc1cccc(N(CC(=O)NC2CCCCC2)C(=O)CCCC(=O)Nc2ccccn2)c1	0.8	-0.3	32.9*
CC(C(=O)NCC1(c2ccccc2)CCCC1)N1CCOCC1 (stereo not given)	-2.7	1.8	3.9
CC(C(=O)O)N1C(=O)/C(=C/C=C/c2ccco2)SC1=S (stereo not given)	-23.6	25.2*	15.3
COc1ccc(-n2c(C)nc(=O)c(-c3ccccc3)c2C)cc1	-1.7	1.0	6.7
